Bioassay records (PubChem BioAssay)
L3MBTL1 inh = inhibitors of human L3MBTL1; actives 0.66% (n = 230,000); Potency, µM (series often up to 57.1 µM), inactives show at the top dose activity, negative = inhibition, actives largely listed as inhibitors; AlphaScreen L3MBTL1–H3K9me1 peptide binding; note: % is set by controls: 0 for no effect and ±100 for the full control effect; nearly all actives have a fitted effect of over 60% in size
Target sequence (Q9Y468 whole entry, looked up): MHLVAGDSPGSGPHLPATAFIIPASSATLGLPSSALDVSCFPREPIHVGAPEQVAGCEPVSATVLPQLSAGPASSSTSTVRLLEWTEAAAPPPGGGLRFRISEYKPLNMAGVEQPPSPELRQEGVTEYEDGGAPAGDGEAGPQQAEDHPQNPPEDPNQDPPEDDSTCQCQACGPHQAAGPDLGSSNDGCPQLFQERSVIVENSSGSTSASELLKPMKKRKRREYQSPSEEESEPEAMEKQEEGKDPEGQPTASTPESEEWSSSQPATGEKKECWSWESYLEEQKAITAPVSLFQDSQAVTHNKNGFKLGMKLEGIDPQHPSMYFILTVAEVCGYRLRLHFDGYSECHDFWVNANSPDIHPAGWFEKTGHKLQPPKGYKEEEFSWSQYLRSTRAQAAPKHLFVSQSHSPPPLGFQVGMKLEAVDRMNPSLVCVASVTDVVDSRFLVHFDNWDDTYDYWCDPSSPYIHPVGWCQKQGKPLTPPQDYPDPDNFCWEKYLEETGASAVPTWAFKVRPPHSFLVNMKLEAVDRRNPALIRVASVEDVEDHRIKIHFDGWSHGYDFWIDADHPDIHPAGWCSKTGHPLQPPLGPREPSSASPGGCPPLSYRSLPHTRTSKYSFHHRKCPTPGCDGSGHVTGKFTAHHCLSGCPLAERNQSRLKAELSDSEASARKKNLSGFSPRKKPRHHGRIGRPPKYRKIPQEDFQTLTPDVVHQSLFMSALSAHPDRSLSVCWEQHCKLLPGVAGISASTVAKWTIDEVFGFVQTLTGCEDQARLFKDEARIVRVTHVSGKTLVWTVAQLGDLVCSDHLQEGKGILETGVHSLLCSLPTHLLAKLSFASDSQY
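Read-out is AlphaScreen signal from streptavidin donor and nickel chelate acceptor beads (10 ug/mL final each) bridging L3MBTL1 (50 nM) and biotinylated K9-monomethylated H3(1-15) peptide (75 nM), after 30 min compound exposure at room temperature.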
BAZ2B block = blocks human BAZ2B; AlphaScreen BAZ2B-H3K14Ac peptide displacement; Potency, µM (doses to about 114 µM), for inactives: top-dose activity change, negative = inhibition, actives largely listed as inhibitors; actives 4.4% (n = 360,000); AID 504333; note: % is set by controls: 0 for no effect and ±100 for the full control effect; nearly all actives have a fitted effect of over 60% in size
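AlphaScreen luminescence quantifies BAZ2B engagement of H3K14Ac peptide; the protein and biotinylated peptide are both at 50 nM final, buffer PBS pH 7.4 with 0.01% Tween-20, all steps at room temperature.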
G9a inh = blocks human histone lysine methyltransferase G9a; G9a H3K9 monomethylation, AlphaScreen, 2 h; Potency, µM (series often up to 102 µM), for inactives: at the top dose activity, negative = inhibition, hits mostly inhibitors; actives 8.8% (n = 350,000); AID 504332; note: % is set by controls: 0 for no effect and ±100 for the full control effect; nearly all actives have a fitted effect of over 75% in size
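AlphaScreen detection with an anti-monomethyl H3K9 antibody quantified product after a 2 h room-temperature reaction containing 500 nM biotinylated H3K9 peptide, 20 µM SAM and 20 nM enzyme, which had been preincubated 15 min with compound.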
JMJD2A Tudor = JMJD2A Tudor domain (human) inhibition. AlphaScreen JMJD2A-Tudor / H3K4me3 peptide binding. O75164. AID 504339. actives 4.4% (n = 390,000). Potency, µM (series often up to 114 µM), inactives show at the top dose activity change, negative = inhibition, usual class: inhibitors; note: % is set by controls: 0 for no effect and ±100 for the full control effect; nearly all actives have a fitted effect of over 50% in size
HP1b binding inh = blocks HP1-beta chromodomain binding to methylated histone tails; P83916; AlphaScreen HP1-beta / biotin-H3K9me3 peptide binding; Potency, µM (top dose mostly 114 µM), for the others: top-dose activity change, negative = inhibition, actives largely listed as inhibitors; actives 0.56% (n = 390,000); note: nearly all actives have a fitted effect of over 70% in size
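HP1-beta protein (50 nM final) preincubated 30 min at room temperature with biotinylated H3(1-18)K9me3 peptide (50 nM) in PBS pH 7.4, 0.01% Tween-20, then compound added for 30 min. AlphaScreen streptavidin donor/nickel chelate acceptor beads (10 ug/mL final), 30 min dark, luminescence read.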
* hit, by the source's call; ? = inconclusive; / = not tested or not shown; [ ] = dose if it differs, or a comment. Shown are actives, neighbours in structure and some others; about 11% of the full set was active somewhere. Calls come from the whole dose curve; as a rule, active = well fitted inhibition curve with a large enough effect; inconclusive = small, poorly fitted or top-dose-only effect; inactive = no such curve, though single readings can be large or run the other way. Potency is the fitted concentration of half-maximal effect.

SMILES	L3MBTL1 inh	BAZ2B block	G9a inh	JMJD2A Tudor	HP1b binding inh
N#CC1=C(N)OC2=C(CCC/C2=C/c2ccoc2)C1c1ccoc1 (stereo not given)	15.8µM*	?	15.8µM*	/	/
Cc1cc2c(c(=O)n1-c1ccccc1)C1O[C@](c3ccsc3)(Cc3cc(C#N)ccc31)O2	/	?	0.1%[2.33 µM]	/	/
COc1cc(/C=N/N2CCN(C3c4ccccc4-c4ccccc43)CC2)cc(OC)c1OC	-1.1%	-38.6%	50.1µM*	?	?
COc1cccc(C(=O)OCCN2CCOCC2)c1	6.1%	-15.5%	-5.6%	-8.8%	68.9%
COc1ccc(C2=CC3=C(Br)C(=O)C(C)(OC(=O)c4ccco4)C(=O)C3=CO2)cc1 (stereo not given)	/	44.7µM*	?	28.2µM*	?
Cc1ccc([N+](=O)[O-])cc1N=C(c1cccc([N+](=O)[O-])c1)N1CCOCC1	-3.4%	-9.3%	3.9%[0.0925 µM]	-16.8%[11.4 µM]	-11.1%
CCCCCn1c(CCCNC(=O)c2ccccc2)nc2ccccc21	/	0.4%	6.0%[59 µM]	-11.6%	16.4%
CCC(Sc1nc2ccccc2c2nc(CCn3c(C)nc4ccccc43)nn12)C(=O)Nc1ccc(F)cc1 (stereo not given)	/	-0.3%	-1.1%[59 µM]	-20.3%	12.7%
COc1cccc(-c2nc(CS(=O)(=O)CC(=O)NCc3ccc(C)cc3)c(C)o2)c1	/	-15.2%	-16.6%[59 µM]	-15.2%	41.6%
NC(=O)[C@@H]1CCOc2c(F)cc([N+](=O)[O-])cc2C(=O)N[C@@H](CO)C(=O)NCC(=O)N1	-3.1%	-17.5%	?	-12.1%	19.2%
CCC(CO)Nc1ncc([N+](=O)[O-])cc1C#N (stereo not given)	5.1%	-1.2%	7.6%[59 µM]	-22.8%	16.7%
O=C(NC1CC1)C(=O)c1c[nH]c2ccccc12	/	?	/	4.6%	38.4%
C#CCOCCOCCOCCNc1nc(N2CCN(C(=O)CCCCCCCCCCNC(=O)Cn3cc(CCCCCN)nn3)CC2)nc(N2CCN(C(=O)CCCCCCCCCCNC(=O)[C@H](CO)n3cc(CCCCCN)nn3)CC2)n1	12.0%	?	2.4%[2.33 µM]	?	3.4%
Cc1ccc(Cl)c(OCCCN(C)Cc2ccccc2)c1	/	31.6µM*	1.78µM*	1.12µM*	44.7µM*
CCOC(=O)c1cccnc1SCC(=O)Nc1ccc(C)cc1C	/	4.3%	12.8%[59 µM]	0.6%	-1.1%
Cc1cccc(C(=O)Nc2ccc(C(=O)OCc3cc(=O)n4nc(CC(C)C)sc4n3)cc2)c1	/	-1.2%	-1.4%[59 µM]	-9.9%	-13.0%
O=C(O)CSc1nc2ccc(NC(=O)COc3ccc(Cl)cc3)cc2s1	/	70.8µM*	-41.7%[59 µM]	?	28.9%
O=S(=O)(c1ccc2[nH]c3c(c2c1)CCCCC3)N1CCN(c2cccc(Cl)c2)CC1	/	-10.9%[57.1 µM]	-34.1%[59 µM]	?	3.7%
O=C(NC(=S)NCCc1ccccn1)c1ccco1	5.5%	-2.8%	1.3%	-2.1%	17.4%
CCc1cc(C(=O)Nc2cc(S(=O)(=O)N(CC)CC)ccc2N2CCOCC2)sc1C	-0.1%	4.5%	39.8µM*	-17.1%	12.9%
O=c1[nH]c(CN2CCN(c3ccc(F)cc3)CC2)nc2ccccc12	0.9%	-37.4%	35.1%[0.501 µM]	-22.2%	18.8%
Cc1cc(N2C(=O)C(O)=C(C(=O)c3cc4ccccc4o3)C2c2cccc(Br)c2)no1 (stereo not given)	/	?	8.8%[0.0925 µM]	?	-14.2%[57 µM]
CCCCC(=Nc1ccc(N)cc1)C1=C(O)C(C(=O)OC)C(C)(C)CC1=O (stereo not given)	/	56.2µM*	1µM*	?	-15.1%
COc1ccc(NC(=O)CSc2nnc(Cc3cccs3)n2-c2ccc(C)cc2)cc1	/	-7.4%	35.5µM*	?	-1.9%
Cc1ccc(Cl)cc1N1CCN(S(C)(=O)=O)CC1	/	11.2%	12.1%[59 µM]	6.1%	6.1%
SMILES	L3MBTL1 inh	BAZ2B block	G9a inh	JMJD2A Tudor	HP1b binding inh
CN1c2ccccc2Sc2cc(N)ccc21	?	28.2µM*	1.12µM*	31.6µM*	?
CN[C@@H]1[C@H](O[C@H]2[C@H](O[C@H]3[C@H](O)[C@@H](O)[C@H](N=C(N)N)[C@@H](O)[C@@H]3N=C(N)N)O[C@@H](C)[C@]2(O)C=O)O[C@@H](CO)[C@H](O)[C@H]1O	/	/	17.8µM*	/	/
CCOCCCNC(=O)c1cc2c(=O)n(C)c3ccccc3c2n1C	/	-8.3%	10µM*	-13.5%	17.5%
N#CC1=C(S)N(c2ccccc2)C(c2ccc(-c3cc(Cl)ccc3Cl)o2)NC1=O (stereo not given)	-13.4%	50.1µM*	?	-31.8%	3.9%
Cc1cccc(C)c1NC(=O)CN(C)S(=O)(=O)c1ccc2[nH]c3c(c2c1)CCCC3	/	39.8µM*	14.1µM*	?	-8.0%
CCCCc1ccc(-n2nc3cc(C)c(NC(=O)c4ccc(C#N)cc4F)cc3n2)cc1	/	-17.5%	?	1.1%	30.1%
Cc1noc(Cn2c(=O)c3ccccc3n(CC(=O)Nc3ccc(C(C)C)cc3)c2=O)n1	/	-14.3%	-33.2%[59 µM]	-16.2%	21.4%
Cc1cc(C)n(-c2nc(C)c(C)c(=O)n2CC(=O)Nc2cccc([N+](=O)[O-])c2)n1	/	-11.2%	6.31µM*	?	6.7%
Cc1c(NC(=O)c2c(NC(=O)CNC3CC3)sc3c2CCCC3)c(=O)n(-c2ccccc2)n1C	-0.1%	?	?	56.2µM*	0.2%
N#CC(C#N)=C1C=CC=CN1/C(=C\c1ccco1)C(=O)c1ccccc1	?	0.0%	17.8µM*	-31.2%	14.6%
CN1C(=O)C2(c3ccccc31)N(c1cccc(C(F)(F)F)c1)C(=O)CS2(=O)=O (stereo not given)	/	0.2%[57.1 µM]	-6.0%[59 µM]	-9.7%	15.6%
COc1ccc(/C=N/Nc2ccc(C(=O)O)cc2)cc1Br	/	?	35.5µM*	-25.9%	12.0%
COc1ccc(NC(=O)c2ccc(CNS(=O)(=O)c3ccc4c(c3)C(C)(C)C(=O)N4C)cc2)cc1	/	-0.8%	0.9%[59 µM]	7.3%	53.7%
COc1ccccc1NC(=O)c1c(NCc2ccc(OC)c(OC)c2OC)sc2c1CCCC2	/	-25.9%	?	?	11.0%
O=C(NCc1cccnc1)NC1(C(F)(F)F)Oc2ccc(Cl)cc2O1 (stereo not given)	5.9%	5.9%	31.6µM*	-9.7%	41.4%
NNc1nc(-c2ccccc2)cs1	-9.8%	?	22.4µM*	?	12.2%
Cc1[nH]n(-c2ccccc2)c(=O)c1/C=N/Nc1nncc(-c2ccccc2)n1	25.1µM*	4.47µM*	20µM*	3.55µM*	-9.4%
Cc1coc2cc3oc(=O)c(CC(=O)NCc4ccccc4)c(C)c3cc12	/	-11.7%	3.0%[59 µM]	-11.3%	27.0%
O=C(CN1CCOCC1)N(c1ccccc1)c1ccc2ccccc2c1	3.0%	-26.6%	50.1µM*	-21.9%	47.1%
COCCCNCCOc1ccccc1-c1ccccc1	?	-31.8%	7.94µM*	25.1µM*	-35.2%
Cn1nnnc1SCCNCc1ccccc1OCc1ccc(Cl)cc1Cl	/	-12.8%	-34.1%[59 µM]	-16.0%	23.1%
CC(=O)N1CCN(c2ccc(S(=O)(=O)N3CCOCC3)cc2[N+](=O)[O-])CC1	3.1%	/	/	-13.8%	17.7%[57 µM]
CC1CCCN(C(=O)COC(=O)c2ccc3[nH]c4c(c3c2)CCCC4)C1 (stereo not given)	-9.4%	50.1µM*	?	-9.0%	-4.9%
CCCC(=O)NC1CC(=O)N(c2ccc3c(c2)OCCO3)C1 (stereo not given)	/	-0.3%	-10.0%[59 µM]	-6.8%	33.4%
CCCNC(=O)Cn1c(SCc2ccccc2C)nc2ccncc21	/	/	/	-13.1%[57.1 µM]	18.9%[57 µM]
